Whole data set: some 8,300 sequences, median “log2 fold change of degron read counts, EGFP-low vs EGFP+ sorted cells (limma voom), compound-induced degradation” near -1.1, cut for the highest 2% near 3.2. This excerpt belongs to a sample that is enriched for the highest values.

The target in this assay is T1, CRBN, Q96SW2.
T1 chain: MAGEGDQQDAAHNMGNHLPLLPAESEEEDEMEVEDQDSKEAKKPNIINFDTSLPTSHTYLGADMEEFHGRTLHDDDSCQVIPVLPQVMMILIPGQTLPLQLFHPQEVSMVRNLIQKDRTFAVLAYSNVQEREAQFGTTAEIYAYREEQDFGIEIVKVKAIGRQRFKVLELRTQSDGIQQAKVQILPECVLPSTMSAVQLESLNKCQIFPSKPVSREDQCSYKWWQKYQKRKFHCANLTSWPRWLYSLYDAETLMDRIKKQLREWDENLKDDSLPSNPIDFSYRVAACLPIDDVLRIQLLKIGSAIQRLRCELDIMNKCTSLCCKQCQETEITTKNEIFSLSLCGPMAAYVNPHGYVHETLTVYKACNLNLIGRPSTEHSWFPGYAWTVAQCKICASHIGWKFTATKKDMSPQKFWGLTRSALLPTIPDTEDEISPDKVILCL
Put plainly: log2 fold change of degron read counts, EGFP-low vs EGFP+ sorted cells (limma voom), compound-induced degradation; higher = more compound-induced degradation of the degron-EGFP fusion; degrons are variants of IKZF1/3 zinc finger 2; compound dose not given here. The note with it: Jurkat, 18 h.

Where [1] appears, read: compound: compound 19 (5-tert-butyl-thalidomide).
The mark [2] stands for this setting: compound: compound 22 (5-morpholino-thalidomide).
Setting [3] is: compound: compound 33 (diphenyl IMiD analogue).
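Also: pooled lentiviral library of zinc finger degron-EGFP fusions in mCherry-positive Jurkat cells, FACS-sorted after compound exposure, with degron abundance counted by next-generation sequencing.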

FTCNQCGALFTQKGNLLRHIKL [46F_47T_49N_50Q_52G_53A_54L_55F_67L_, Q9UKT9]: the “log2 fold change of degron read counts” value under setting [1] was -2.64, the “log2 fold change of degron read counts” value under setting [2] was -2.95, the “log2 fold change of degron read counts” value under setting [3] is -1.35 and the “log2 fold change of degron read counts” value (compound: thalidomide) is -2.16.
For the sequence FRCEICGRWFTQKGNLLRHIKL [46F_47R_49E_50I_52G_53R_54W_55F_67L_, Q9UKT9], the “log2 fold change of degron read counts” value is -2.31 under setting [1], -2.38 under setting [2], -1.89 under setting [3] and 0.776 (compound: thalidomide).
Take FFCPICGHAFTQKGNLLRHIKL [46F_47F_49P_50I_52G_53H_54A_55F_67L_, Q9UKT9]: the “log2 fold change of degron read counts” value reads like this: under setting [1], -0.981; under setting [2], -1.5; under setting [3], -0.604; (compound: thalidomide) -1.29.
Take FHCNQCGACFTQKGNLLRHIKL [46F_47H_49N_50Q_52G_53A_54C_55F_67L_, Q9UKT9]: the “log2 fold change of degron read counts” value under setting [1] is -1.49, the “log2 fold change of degron read counts” value under setting [2] is -1.87, the “log2 fold change of degron read counts” value under setting [3] is -1.86 and the “log2 fold change of degron read counts” value (compound: thalidomide) was -2.37.
The corresponding values for LRCNQCGFLCTQKGNLLRHIKL [46L_47R_49N_50Q_52G_53F_54L_55C_67L_, Q9UKT9] are -1.18, -1.92, -1.55 and -1.3.
The corresponding values for FLCSVCGHVFTQKGNLLRHIKL [46F_47L_49S_50V_52G_53H_54V_55F_67L_, Q9UKT9] are -2.42, -2.11, -2.5 and -2.18.
For FFCEQCGAAFTQKGNLLRHIKL [46F_47F_49E_50Q_52G_53A_54A_55F_67L_, Q9UKT9], in that order: 0.842, 1.01, 0.32 and -1.11.
With FTCNQCGAMFTQKGNLLRHIKL [46F_47T_49N_50Q_52G_53A_54M_55F_67L_, Q9UKT9], the “log2 fold change of degron read counts” value was -2.5 under setting [1], -2.41 under setting [2], -1.29 under setting [3] and -1.58 (compound: thalidomide).
The corresponding values for FWCPQCGARFTQKGNLLRHIKL [46F_47W_49P_50Q_52G_53A_54R_55F_67L_, Q9UKT9] are 0.926, 3.08, 0.0765 and 0.0591.
The corresponding values for FTCEVCGAQFTQKGNLLRHIKL [46F_47T_49E_50V_52G_53A_54Q_55F_67L_, Q9UKT9] are -0.192, 2.19, 2.27 and 2.79.
The corresponding values for FGCEVCGAQFTQKGNLLRHIKL [46F_47G_49E_50V_52G_53A_54Q_55F_67L_, Q9UKT9] are 3.18, 2.36, 1.12 and 0.866.
FFCEVCGAQFTQKGNLLRHIKL [46F_47F_49E_50V_52G_53A_54Q_55F_67L_, Q9UKT9]: the “log2 fold change of degron read counts” value by setting is: under setting [1], 3.36; under setting [2], 3.6; under setting [3], 2.42; (compound: thalidomide) 1.89.
For FCCNQCGREFTQKGNLLRHIKL [46F_47C_49N_50Q_52G_53R_54E_55F_67L_, Q9UKT9], in that order: -3.21, -3.01, -3.16 and -3.5.
In the case of FYCDVCGAIFTQKGNLLRHIKL [46F_47Y_49D_50V_52G_53A_54I_55F_67L_, Q9UKT9], the “log2 fold change of degron read counts” value was 0.745 under setting [1], 0.688 under setting [2], -0.626 under setting [3] and -1.86 (compound: thalidomide).
For LYCEICGFWCTQKGNLLRHIKL [46L_47Y_49E_50I_52G_53F_54W_55C_67L_, Q9UKT9], in that order: 1.69, 1.16, 1.94 and 0.136.
The corresponding values for FNCEICGAGFTQKGNLLRHIKL [46F_47N_49E_50I_52G_53A_54G_55F_67L_, Q9UKT9] are 3.46, 0.722, -0.0429 and -0.254.
The corresponding values for FFCEICGAGFTQKGNLLRHIKL [46F_47F_49E_50I_52G_53A_54G_55F_67L_, Q9UKT9] are 3.51, 2.9, 1.61 and 0.677.
Take FACEICGAGFTQKGNLLRHIKL [46F_47A_49E_50I_52G_53A_54G_55F_67L_, Q9UKT9]: the “log2 fold change of degron read counts” value by setting is: under setting [1], 3.75; under setting [2], 1.86; under setting [3], 0.304; (compound: thalidomide) 0.339.
The corresponding values for FICEICGAGFTQKGNLLRHIKL [46F_47I_49E_50I_52G_53A_54G_55F_67L_, Q9UKT9] are 0.51, 2.54, 1.87 and 2.76.
For FRCEICGAGFTQKGNLLRHIKL [46F_47R_49E_50I_52G_53A_54G_55F_67L_, Q9UKT9], in that order: 2.78, 1.83, 2.46 and 1.7.
The corresponding values for FNCEQCGAGFTQKGNLLRHIKL [46F_47N_49E_50Q_52G_53A_54G_55F_67L_, Q9UKT9] are -0.14, -2.54, -2.33 and -2.8.
Take FDCEICGAGFTQKGNLLRHIKL [46F_47D_49E_50I_52G_53A_54G_55F_67L_, Q9UKT9]: the “log2 fold change of degron read counts” value reads like this: under setting [1], 1.89; under setting [2], -1.13; under setting [3], -0.599; (compound: thalidomide) -0.0656.
Consider FHCEICGAGFTQKGNLLRHIKL [46F_47H_49E_50I_52G_53A_54G_55F_67L_, Q9UKT9], for which the “log2 fold change of degron read counts” value runs as follows: under setting [1], 3.51; under setting [2], 1.13; under setting [3], 1.93; (compound: thalidomide) -0.622.
For FTCEICGAGFTQKGNLLRHIKL [46F_47T_49E_50I_52G_53A_54G_55F_67L_, Q9UKT9], in that order: 2.35, 2.19, 2.28 and 2.27.
Take FWCNICGAFFTQKGNLLRHIKL [46F_47W_49N_50I_52G_53A_54F_55F_67L_, Q9UKT9]: the “log2 fold change of degron read counts” value runs as follows: under setting [1], 1.6; under setting [2], 2.32; under setting [3], 0.971; (compound: thalidomide) -0.294.
The corresponding values for FKCNVCGASFTQKGNLLRHIKL [46F_47K_49N_50V_52G_53A_54S_55F_67L_, Q9UKT9] are -1.29, -2.06, -3.02 and -1.88.
The corresponding values for FFCNQCGRKFTQKGNLLRHIKL [46F_47F_49N_50Q_52G_53R_54K_55F_67L_, Q9UKT9] are -2.1, -2.17, -2 and -2.57.
The corresponding values for FRCPVCGAFFTQKGNLLRHIKL [46F_47R_49P_50V_52G_53A_54F_55F_67L_, Q9UKT9] are -0.609, -0.0858, 1.19 and 1.19.

The values above are taken from the supplement of paper PMC12645437, “Orthogonal IMiD-Degron Pairs Induce Selective Protein Degradation in Cells” (ACS Chemical Biology, 2025).
